Test results taken from PubChem BioAssay AID1766 (National Center for Advancing Translational Sciences (NCATS), 2009).
Screen size: about 290,000 compounds; fewer than 10 were called active. About 3% were inconclusive and are not listed. Calls come from the whole dose curve; as a rule, active = well fitted curve in the direction sought with a large enough effect in the polarisation (not every such curve was filed as active); inconclusive = small, poorly fitted or top-dose-only effect, or effect the other way, or a change in a side signal; inactive = no such curve, though single readings can be large or run the other way; the % refers to the polarisation. These entries were drawn from the full list.

Assay: qHTS Assay for Inhibitors Targeting the Menin-MLL Interaction in MLL Related Leukemias: Competition With Fluorescein Labeled MLL-derived Peptide
Settings: Fluorescence polarization, fluorescein-MLL peptide displacement from menin; series mostly up to 61.4 µM
Description: qHTS Assay for Inhibitors Targeting the Menin-MLL Interaction in MLL Related Leukemias NIH Chemical Genomics Center [NCGC] NIH Molecular Libraries Probe Centers Network [MLPCN] MLPCN Grant: MH084875-01A1 Assay Submitter (PI): Jolanta Grembecka, Tomasz Cierpicki, University of Virginia Translocations of the MLL (Mixed Lineage Leukemia) gene are frequently found in human leukemias affecting both children and adults. Fusion of MLL to one of more than 60 genes results in generation of oncogenic proteins upregulating Hox genes, which are vital to blood cell development. Patients harboring fusion of the MLL gene suffer from aggressive leukemias and respond poorly to available therapies. All of the oncogenic fusion proteins have a preserved N-terminal fragment of MLL that has been identified to interact with menin. It has been recently discovered that association with menin is critical to the leukemogenic activity of the MLL fusion oncoproteins. Selective targeting of the menin-MLL interaction could provide an attractive therapeutic approach to develop novel drugs for MLL-related leukemias. Small molecules blocking the menin-MLL interaction should reverse the oncogenic potential of MLL fusion proteins. We have developed and optimized a fluorescence polarization-based assay for the identification of Menin-MLL inhibitors. The assay was run employing two different MLL-derived peptides. The present assay uses a 12 amino acid peptide labeled with fluorescein at its N-terminus. This peptide consists of the menin high affinity binding motif from MLL and is potently bound by menin. Another peptide with a mutated sequence, labeled with Texas Red, was used in parallel as a less stringent screen for inhibitors.
The Menin protein, the MLL-wild type (w.t.) derived peptide (N-terminal 12 amino acids), the MLL-derived peptide labeled with Texas Red and the MLL-w.t. peptide labeled with Fluorescein were kindly supplied by laboratory of Dr. Jolanta Grembecka, University of Virginia. All protein and peptide solutions were stored in single use aliquots at -80C. The Eu3+ Cyrptate-conjugated mouse monoclonal antibody anti-6 Histidine (Eu3+-AB) and the Streptavidin-XL665 conjugate (XL665) were purchased from Cisbio International (Bedford, MA). All antibody and XL665 conjugate solution stocks were stored in single use aliquots at -20C. The Buffer components for all assays were purchased from Sigma-Aldrich (St. Louis, MO) and Invitrogen (Carlsbad, CA). FP Assay Reagents: 1. FP reaction buffer: 50 mM Tris-HCl pH 7.5, 50 mM NaCl, 1mM DTT. Before use, 0.05% BSA is added. 2. Menin protein, MLL-w.t. labeled with fluorescein, MLL-mutant peptide labeled with texas red. Stored in singe use aliquots at -80C. 3. MLL-w.t. unlabeled peptide as positive control: 10 uM final in FP buffer. FP Assay Procedure: 1. Prepare Menin at 200 nM, MLL-w.t.-fluorescein at 25 nM, and MLL-mutant-texas red at 50 nM mixture in FP buffer. 2. Prepare Menin at 200 nM, MLL-w.t.-fluorescein at 25 nM, MLL-mutant-texas red at 50 nM, and 10 uM MLL-w.t. unlabeled mixture in FP buffer. 3. Prepare MLL-w.t.-fluorescein at 25 nM and MLL-mutant-texas red at 50 nM mixture in FP buffer. 3. Dispense 4 ul per well of reagent in step 1 in columns 2, 4 - 48 in a black 1536 well plate, dispense 4 ul per well of reagents from steps 2 and 3 in columns 1 and 3 respectively. Incubate plate at ambient for 15 minutes. 4. Transfer 23 nl per well of compound to plate and incubate at ambient for 1 hr. 5. Read fluorescence polarization for each label using the PerkinElmer Envision. Envision protocol for fluorescein: FITC FP Dual Enh Mirror, Excitation filter 480, Emission filter (1) P-pol 535, Emission filter (2) S-pol 535 Envision protocol for texas red: FP Dual Enh Mirror, Excitation filter 555, Emission filter (1) P-pol 632, Emission filter (2) S-pol 632

FP activity change, inactive:
Cc1ccc(-c2noc(C3CCCN(C(=O)c4cccc(Cl)c4)C3)n2)o1 (stereo not drawn)
CS(=O)(=O)N1CCc2nc(-c3ccccc3)sc2C1
Cc1cc(C)c(NC(=O)CN2CCCCCC2)c(C)c1
COc1ccccc1-c1sc2ccccc2c1-c1ccc(C(C)=O)cc1
CCCC(C(=O)NC1CCCC1)N(C(=O)Cn1nnc(-c2ccc(C)o2)n1)c1cccc(O)c1 (stereo not drawn)
Cc1ccc(CSc2nsc(C)c2C#N)cc1
Cn1cc(S(=O)(=O)Nc2ccc(Cl)cc2Cl)c(=O)n(C)c1=O
CCc1ccc(C(=O)NN=C2CCCCCC2)s1
CCOc1ccccc1N1C(=O)CC(Sc2nccc(C)n2)C1=O (stereo not drawn)
COc1cccc(-c2noc(C3CCCN(C(=O)c4ccc(F)cc4)C3)n2)c1 (stereo not drawn)
O=S(=O)(Cc1cc(Cl)nc(-c2cccnc2)n1)c1ccccc1
Cc1noc(C)c1-c1ccc2ncnc(NCc3ccc4[nH]ccc4c3)c2c1
CCN(CC(=O)NCC(=O)Nc1cccc(C)c1C)Cc1ccccc1
CCCSc1nc2sc3c(c2c(=O)n1-c1ccc(OC)cc1)CCN(C)C3
COc1ccccc1-c1cnn2c(N3CCOCC3)cc(C)nc12
CCC1CCCCN1C(=O)CSc1nc2c(c(=O)n1C)SC(C)C2 (stereo not drawn)
C=CCNC(=S)/N=c1/ccccn1Cc1ccccc1
COc1cc2ccccc2cc1C(=O)N(CCN(C)C)c1nc2c(F)cccc2s1
CC1CN(C(=O)CCC(=O)NC2CCN(Cc3ccccc3)CC2)c2ccccc2O1 (stereo not drawn)
COc1ccc(CC(=O)N/N=C/c2cc([N+](=O)[O-])cc(Br)c2O)cc1
O=C(Nc1ccccc1)c1ccc2c(c1)OCCCO2
Cc1ccc(NC(=O)NC(=O)c2ccccc2)cc1F
COc1ccccc1CN1CCCC(N2CCN(c3ccc(F)cc3)CC2)C1 (stereo not drawn)
Cc1[nH]c(C)c(S(=O)(=O)N2CCN(c3cccc(C(F)(F)F)c3)CC2)c1C(=O)N1CCCCC1
COc1cccc(N(C(=O)c2snc(C(N)=O)c2N)C(C(=O)NCC2CCCO2)c2c[nH]c3ccccc23)c1 (stereo not drawn)
COc1ccccc1OCCOc1ccc(/C=C2\C(=N)N3N=C(C)SC3=NC2=O)cc1
C=C1CCN(Cc2ccc(OC)cc2)S(=O)(=O)c2ccccc21
CC1Sc2ccc(S(=O)(=O)CCC(=O)NCc3ccccc3Cl)cc2NC1=O (stereo not drawn)
CC(O)c1ccc(OCCN(C)c2ccccn2)cc1 (stereo not drawn)
CC(O)COc1ccccc1 (stereo not drawn)
CN(CC(=O)Nc1ccc(F)cc1)C(=O)c1ccc(-c2ccc(Cl)cc2)o1
CC(C)[C@@H]1COC(c2cccc(C3=N[C@H](C(C)C)CO3)c2)=N1
COc1ccc(OCc2cc(C(=O)N3CCCC3)no2)c2ccccc12
c1cnc(N2CCN(c3ccc4ccccc4n3)CC2)nc1
Cc1cc(=O)n2[nH]c(-c3cccc(Cl)c3)cc2n1
CCCCCC(O)(CCN1CCCCC1)c1ccccc1 (stereo not drawn)
Cc1cc(C)cc(OCC(=O)NC(C)c2ccccc2)c1 (stereo not drawn)
O=c1[nH]cccc1-c1nc2ccccc2n1Cc1ccc(Cl)cc1
CCCc1cc(=O)n2[nH]c(C)c(-c3ccc(Cl)cc3)c2n1
O=C1CCN(CCc2ccccc2)CCN1CCOc1ccccc1
Cc1cc(C)c(C#N)c(Nc2cccc(Br)c2)n1
O=C(NCCS(=O)(=O)N1CCN(c2ccccc2F)CC1)c1ccc(Br)o1
CCc1ccccc1OCC(=O)Nc1ccc2c(c1)OCCO2
Oc1ccc(C2Nc3cccc4cccc(c34)N2)cc1
Cc1ccc(-c2csc(NC3OC(=O)c4ccccc43)n2)cc1 (stereo not drawn)
Cc1n[nH]c(=O)c2c1nnn2Cc1ccc(F)cc1
COc1ccc(NC(=O)C/C(C)=N/NC(=O)c2cnccn2)cc1Cl
CS(=O)(=O)N1CCN(C(=O)CSc2ccccc2)CC1
COc1ccc2c(c1)c(C(=O)N/N=C/c1cccs1)c(C)n2C
CC(C)OC(=O)c1ccc(COc2ccc3ccc(=O)oc3c2)o1
CNC(=O)c1sc(Nc2ccc(OCc3ccccc3)cc2)nc1C
Cc1cccc(C)c1NC(=S)N1CCCCCC1
Cc1ccc(O)c(CNc2nc3ccccc3[nH]2)c1
COCCNC(=O)c1ccc2nc(Cc3ccc(OC)c(OC)c3)oc2c1
CCCc1cc(=O)[nH]c(SCC(=O)N2C(C)CCCC2C)n1 (stereo not drawn)
COc1cc(CNCc2ccc(OC)c3ccccc23)cc(OC)c1OC
Cc1ccc2oc(C(=O)N3CCN(C)C[C@@H]3C(C)C)c(C)c2c1
O=C(Nc1cccc(C(F)(F)F)c1)c1cc(Br)cc(Br)c1O
CC(C)(C)c1ccc(SCCc2ccncc2)cc1
COc1ccc(C(C(=O)NC(C)(C)C)N(Cc2ccc(F)cc2)C(=O)CCC(=O)Nc2cc(C)on2)cc1 (stereo not drawn)
CCOC(=O)c1ccc(NC(=O)Cc2cccs2)cc1
CCOc1ccc(N/C=C/C(=O)c2ccccc2)cc1
COc1ccc(N2CCN(S(=O)(=O)CCNC(=O)C34CC5CC(CC(C5)C3)C4)CC2)cc1
COc1ccc(/C=N/OCc2ccccc2C#N)c(OC)c1
CCn1c(SCC(=O)NC2CC2)nnc1-c1ccccc1OC
COc1cc2ccccc2cc1C(=O)Nc1ccccc1C
CSCCNC(=O)c1ccc2nc(Cc3ccccc3F)oc2c1
CC(c1ccccn1)N(C)C(=O)c1ccc2nc(Cc3cccc(Cl)c3)oc2c1 (stereo not drawn)
CCCOc1ccc(/C=N/NC(=O)C2CC2)c(OCCC)c1
O=C(CN1CCc2cc3c(cc2C1)OCCCO3)Nc1ccccc1
CCn1cc(/C=C(\NC(=O)c2cc(OC)c(OC)c(OC)c2)C(=O)N2CCN(C)CC2)c2ccccc21
COc1cccc(NC(=O)C2CCCN(c3ncnc4c3nc3n4CCCCC3)C2)c1 (stereo not drawn)
CCCc1ccc(OCCNC(=O)c2ccccc2Br)cc1
O=S(=O)(NCc1ccc(Cl)cc1Cl)c1cccs1
CC(CN1CCCCC1)c1ccccc1 (stereo not drawn)
COc1ccc(/C(C)=N\NC(=O)c2ccc(-c3ccccc3)cc2)c(F)c1
Cc1ccccc1NC(=O)CSc1nc2ccc(Nc3nc(N4CCOCC4)nc(N4CCOCC4)n3)cc2s1
CCOC(=O)Nc1ccc2c(c1)N(C(=O)CCCl)c1ccccc1[S@]2=O
CSc1nccc(NC(=O)c2ccc(C(C)(C)C)cc2)n1
O=C(c1cc(COc2cccc(C(F)(F)F)c2)on1)N1CCSCC1
Oc1ccccc1-c1cc(-c2ccc(Cl)cc2)n[nH]1
CC1CCC2CCCCC2N1C(=O)c1cc([N+](=O)[O-])cc([N+](=O)[O-])c1 (stereo not drawn)
Cc1ccc(C(=O)Nc2nnc(C3=COCCO3)o2)cc1C
N#C[C@]1(S(=O)(=O)c2ccccc2)C[C@@H]2ON=C(c3cccc(Br)c3)[C@@H]2C1
O=C(N/N=C/c1cccc(OCc2ccccc2)c1)c1ccc(Br)o1
N#CC(C#N)=CN=c1ccn(Cc2ccc(Cl)cc2Cl)cc1
FC(F)(F)C1CCCN(c2nsc3ccccc23)C1 (stereo not drawn)
N=c1oc2ccccc2cc1C(=O)NCc1ccccc1
COCCCNc1nc2c(-c3cccc(C)c3)nnn2c2ccc(Cl)cc12
O=C(NCCNc1ccccc1[N+](=O)[O-])c1ccccc1F
N#CCc1ccc(NC(=O)c2ccccc2C(=O)Nc2ccc(CC#N)cc2)cc1
CCn1cc(CN2CCC(C(=O)Nc3cccc(-c4cccc(Cl)c4)c3)CC2)c(C)n1
Cc1ccc(CCNC(=O)c2ccc3nc4ccccc4c(=O)n3c2)cc1
